Data published in the supplement of paper PMC10338343.
± gives the standard deviation.

test system: MILI (PIWIL2) piRISC loaded with L1MC piRNA (26 nt); experiment: pre-steady-state target cleavage rate (min^-1); guide: L1MC piRNA 5'p-UAACUAAAUACUAUGCAAGCUGUAGG; MIWI and MILI are mouse PIWI proteins and EfPiwi is from a freshwater sponge; tags in brackets are library labels; higher = faster piRNA-guided slicing of the target; details: auxiliary factor: 500 nM mouse GTSF1
Outline: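 A transcribed, DNA-blocked target RNA library […] was incubated at 33 °C for 0–8 or 0–960 min with 1 nM active affinity-purified piRISC carrying one synthetic guide, in HEPES–potassium acetate buffer with or without 500 nM GTSF1 partner protein. Uncleaved targets were then sequenced and normalised to depth and to weakly complementary targets. Data from three trials were pooled, with k3 capped at 0.0001 min^-1, and a burst-and-steady-state fit yielded the pre-steady-state cleavage rate.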
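Also: 1 nM active piRISC with 0.1 nM target library at 33 °C single turnover.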

Compared with UCCUGCUACAGCAUGCAUAGUAUUUACAAA, UCCUGCUUGUGCUUGCAUAGUAUUUACAAA is lower in “pre-steady-state target cleavage rate” value: 0.146 ± 0.043 for the first, 0.0112 ± 0.0055 for the second.

UCCUCCUACAGCUUGCAUAGAUAUUAGUAA and UCCUGGAUGUGCUUGCAAAGUAUUUAGAUA are within error of each other in “pre-steady-state target cleavage rate” value: 0.015 ± 0.007 for the first, 0.0284 ± 0.008 for the second.

UCCUGGUACUCCUUGCAUAGUAUUUAGUUA and UCCUGGAUCAGCUUGCUUAGUAUUUAGAUA are within error of each other in “pre-steady-state target cleavage rate” value: 0.217 ± 0.046 for the first, 0.15 ± 0.023 for the second.

same assay, conditions: auxiliary factor: none (no GTSF1)

“UCCUGGAUGUCGAAGCAUAGUUAAAUCAAA [g10:g16:cont:t1A]” and UCCUGGAUGUCGAACGUAUCUAAUUUAGUUA cannot be ordered by “pre-steady-state target cleavage rate” value: under 0.0001 for the first, under 0.0001 for the second.

UCCUGGAUGUCGAACGAAAGUAUAUAGUUA and UCCUGGAUGUCGAACGUAUCUAAUUAGUUA cannot be ordered by “pre-steady-state target cleavage rate” value: under 0.0001 for the first, under 0.0001 for the second.

UCCUGGAUGUCGAACCAUCAGUAUUUAGUUA and UCCUGGAUGUCCAACCAUAGUAUUUAGUAA cannot be ordered by “pre-steady-state target cleavage rate” value: under 0.0001 for the first, under 0.0001 for the second.

UCCUGGAUGUCGAACGAUAGUUAUUUAGUUA and UCCUGGAUGUCGAAGCAUAUAUUUAGUUA cannot be ordered by “pre-steady-state target cleavage rate” value: under 0.0001 for the first, under 0.0001 for the second.

Compared with UCCUGGAUGUCGAACCAUGAGUAUUUAGUUA, UCCUGGAUGUCGUUGCAUAGUUAAUAGUUA is higher in “pre-steady-state target cleavage rate” value: under 0.0001 for the first, 0.00434 ± 0.0022 for the second.
